# C-LANA FP – KSHV C-LANA DNA binding inhibition. MBP-C-LANA/FAM-LBS DNA binding, fluorescence polarization. inhibition, % at 9 µM. actives 0.078% (n = 340,000). AID 504423;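 active means highest replicate inhibition at or above 60% at 9 µM, even if other replicates fall short; inactive means all replicates below 60% inhibition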;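 further: 0% = neutral control wells and 100% = 4 µM acridine orange control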
# RTF Ca sens inh – cardiac RTF calcium desensitization; inhibition, % at 7.15 µM; AID 493244; IANBD-labeled cardiac RTF, Ca2+ fluorescence; actives 0.12% (n = 340,000); P19429+P45379;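 active means inhibition above the mean inhibition of all tested compounds plus 3 SD, cut at about 17% in these data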;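 further: assay run at fixed EC70 calcium of 1.6 mM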
# LANA-H2B inh – blocks KSHV LANA binding to histone H2A/H2B; actives 0.6% (n = 320,000); inhibition, % (no concentration beside the values); cell-free LANA-H2A/H2B peptide, fluorescence polarization; AID 2629; in the data active means inhibition mostly above about 10%, no sharp cut-off; inactive means mostly below about 6.7%
# Keap1-Nrf2 PPI – Keap1-Nrf2 (human) interaction inhibition; Keap1 Kelch-Nrf2 peptide fluorescence polarization, 1536-well; inhibition, % at 9.4 µM; actives 0.15% (n = 340,000); AID 504523; in the data active means inhibition above about 12%;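 further: human Keap1 Kelch domain with fluorescein labeled Nrf2 9mer peptide probe; 0% = neutral control wells and 100% = peptide positive control; higher means more block of Keap1 binding to Nrf2 peptide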
# Target sequence (Q14145 whole entry, looked up, the tested form may be a part): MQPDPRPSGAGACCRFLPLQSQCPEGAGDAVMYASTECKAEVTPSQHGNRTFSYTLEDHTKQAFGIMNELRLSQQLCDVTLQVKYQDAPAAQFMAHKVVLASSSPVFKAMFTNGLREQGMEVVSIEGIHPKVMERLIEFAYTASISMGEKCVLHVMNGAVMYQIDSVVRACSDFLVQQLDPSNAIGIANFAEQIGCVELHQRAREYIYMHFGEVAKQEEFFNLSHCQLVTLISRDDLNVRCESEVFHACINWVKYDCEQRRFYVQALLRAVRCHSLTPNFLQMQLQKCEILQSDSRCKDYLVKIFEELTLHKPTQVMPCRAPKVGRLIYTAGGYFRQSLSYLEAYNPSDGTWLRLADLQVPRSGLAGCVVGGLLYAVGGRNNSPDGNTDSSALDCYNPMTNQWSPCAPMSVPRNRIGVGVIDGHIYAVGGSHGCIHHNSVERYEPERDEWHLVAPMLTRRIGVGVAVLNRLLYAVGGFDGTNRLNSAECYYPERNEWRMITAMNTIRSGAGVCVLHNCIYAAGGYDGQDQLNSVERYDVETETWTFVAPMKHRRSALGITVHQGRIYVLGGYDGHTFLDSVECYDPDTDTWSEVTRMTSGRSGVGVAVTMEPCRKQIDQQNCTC
# RTF Ca sens act – increases calcium sensitivity of human cardiac regulated thin filaments; IANBD-labeled TnC RTF fluorescence at EC20 calcium; 0% EC20 calcium, 100% full calcium; activation, % at 7.2 µM; actives 0.24% (n = 340,000);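 active means activation above the mean over all tested compounds plus 3 SD, cut at about 30% in these data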;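 further: rise in fluorescence read as greater calcium sensitivity of cardiac thin filaments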
# RTF inh confirm – cardiac RTF calcium sensitivity inhibition, confirmation | shares compounds with RTF Ca sens inh | reconstituted cardiac thin filaments, calcium sensitivity fluorescence | inhibition, % at 7.15 µM | actives 8% (n = 360); in the data active means inhibition above about 18%
# * marks the source's active call; other numbers are inactive results; x = not tested or not shown; ! = a repeat was not active. The list is not random: actives were taken first. Their share in the collection is about 0.98%.
SMILES,C-LANA FP,RTF Ca sens inh,LANA-H2B inh,Keap1-Nrf2 PPI,RTF Ca sens act,RTF inh confirm
Cc1cnc(NC2=NCCC2)s1,1.2,45.5*,1.4,-1.6,-8.6,-3.4
CN(NC(=O)COc1ccccc1)C1=NS(=O)(=O)c2ccccc21,-6.4,29.9*,-0.9,x,2.5,-3.5
COc1ccc(-n2c(C)cc(-c3csc(NC(=O)c4ccc(S(=O)(=O)N(C)C)cc4)n3)c2C)cc1,-1.7,-1.6,-4.5,3.0,5.0,x
COc1c(O)cnn(-c2ccccc2)c1=O,0.5,-3.9,-0.6,2.0,0.9,x
O=C(O)C1Nc2c(Cl)cc(Cl)cc2C2C=CCC12 (stereo not given),25.9,55.5*,7.5,4.1,-39.5,7.4
CCc1nnc(NC(=O)OCc2ccccc2)s1,-1.1,16.9*,-6.9,-4.7,2.0,-1.5
c1coc(CNC2CCCCCCC2)c1,-0.8,18.2*,-1.9,-1.7,2.4,-5.4
N=C(N)c1ccc(N=Nc2c(O)ccc3c2[nH]c2ccccc23)cc1,-7.0,26.2*,x,2.8,-23.6,29.8*
C[C@H](CO)N1C[C@H](C)[C@@H](CN(C)S(=O)(=O)c2ccc(F)cc2)Oc2ccc(NC(=O)NC3CCCCC3)cc2C1=O,3.6,-5.8,x,-3.0,8.7,x
CC(=O)c1ccccc1NC(=O)Cn1c(=O)cnc2ccccc21,-0.3,-6.0,2.7,-6.6,-0.8,x
COCCN1CCN(Cc2nc(C3(c4ccc(C)cc4)CCCC3)no2)CC1,0.3,19.4*,-1.6,-2.3,-0.5,-1.5
CCC(=O)Nc1cccc2c1C(=O)N(C)C2=O,0.5,-15.2,-1.2,-2.0,9.1,x
O=C(O)CCC1c2cc3c4cc2OC2Oc5cc6c(cc51)C(CCC(=O)O)c1cc5c7cc1OC(O6)c1cc6cc(c1)Oc1cc(cc(C(=O)O)c1)Oc1cc8cc(c1)C(Oc1cc(c(cc1C5CCC(=O)O)C3CCC(=O)O)OC(O4)c1cc(cc(c1)Oc1cc(cc(C(=O)O)c1)O8)Oc1cc(cc(C(=O)O)c1)Oc1cc(cc2c1)Oc1cc(cc(C(=O)O)c1)O6)O7 (stereo not given),x,x,-2.7,x,x,x
O=C(COC(=O)CCSc1ccc(Cl)cc1)NCc1ccccc1Cl,-2.3,17.6*,10.5,1.0,-0.7,-3.1
O=C(CSc1ccc(-c2nc3ccccc3[nH]2)cn1)Nc1ccc2c(c1)OCCO2,1.0,20.7*,-0.1,-1.8,-0.5,-2.6
Cc1ccccc1NC(=O)c1sc(NC(=O)COc2ccccc2)c(C#N)c1C,1.7,17.6*,4.1,-3.2,-0.8,-3.0
O=C(NC1CCCC1)c1ccc2nc(-c3ccco3)c(-c3ccco3)nc2c1,2.8,17.8*,-0.3,0.8,-19.7,-7.0
COCCn1c(SCC(=O)Nc2ccc(NC(C)=O)cc2)nc2c([nH]c3ccccc32)c1=O,1.1,19.0*,-0.5,-0.9,0.1,-5.2
COc1cc(-c2nnc(SCc3cc(=O)oc4cc(O)c(O)cc34)o2)cc(OC)c1OC,7.9,29.9*,2.0,-3.4,-30.9,17.2*
Cc1cccc(N2C(=O)c3cccc4cccc(c34)C2=O)c1,-2.2,-5.8,6.7,-3.9,-1.4,x
CC(C)(C)S(=O)N1Cc2cc(=O)n(Cc3ccccc3)c(CCO)c2[C@@H]1CCO (stereo not given in full),1.6,-9.4,x,1.2,-6.2,x
COc1cc(/C=N/NS(=O)(=O)c2ccc(C)c([N+](=O)[O-])c2)cc([N+](=O)[O-])c1O,0.0,1.6,-2.0,0.2,3.2,x
CNc1ncnc2c1ncn2[C@@H]1O[C@H](CO)[C@@H](O)[C@H]1O,-0.8,-7.5,-2.2,-1.9,8.4,x
CN(Cc1cn(-c2ccccc2)nc1-c1ccc(F)cc1)C(=O)CCC(=O)O,1.5,17.2*,2.6,1.2,-6.1,-6.5
CC/C(=C(\c1ccc(O)cc1)c1ccc(OCCN(C)C)cc1)c1ccccc1,-0.5,17.6*,1.6,-2.4,1.7,-0.9
SMILES,C-LANA FP,RTF Ca sens inh,LANA-H2B inh,Keap1-Nrf2 PPI,RTF Ca sens act,RTF inh confirm
c1cnc2c(c1)ccc1cccnc12,-1.5,17.8*!,20.6*!,-1.0,0.3,-6.9
COc1ccc(CCc2ccc3cc(OC)ccc3n2)cc1,-2.7,2.8,x,6.3,-6.7,x
COc1cc2c3nnc(-c4ccccc4)c-3cn(Cc3ccccc3F)c2cc1OC,x,x,-11.1,x,x,x
CC1(C)CCCN(C(=O)c2coc(=O)c(Br)c2)C1,64.0*,21.5*,x,-3.7,-17.2,2.5
Nc1ncnc2oc(-c3ccco3)c(-c3ccco3)c12,0.8,58.4*,1.3,-4.3,-23.5,9.3
Cc1ccccc1C(=O)OCC(=O)NCC1COc2ccccc2O1 (stereo not given),-0.7,-7.2,x,-2.3,1.2,x
COc1ccccc1NS(=O)(=O)c1cc(NC(=O)c2sccc2C)ccc1N1CCCC1,-0.8,24.9*,-1.7,-2.1,-5.3,2.6
CCOC(=O)c1cc(OC(=O)c2ccccc2)n(-c2ccccc2)n1,0.2,-7.3,-1.1,-2.7,2.9,x
O=C1C=C(N2CCN(c3ccccn3)CC2)C(=O)c2c(O)ccc(O)c21,1.5,3.0,x,-2.9,5.7,x
O=C(COc1ncnc2c1cnn2-c1ccccc1)Nc1ccc(S(=O)(=O)N2CCCCC2)cc1,2.7,-2.1,2.3,-5.7,1.6,x
COC(=O)c1cc2oc(C)cc2n1CC(=O)N(C)c1ccccc1,-0.3,17.1*,-5.7,-2.0,-2.2,-3.0
O=C(O)c1cccc2cc(-c3ccccc3)oc(=O)c12,0.4,-10.5,0.3,1.5,3.0,x
CN(c1ccccc1)P(=O)(N(C)c1ccccc1)N(C)c1ccccc1,-0.3,-10.4,-2.8,4.6,-5.8,x
Cc1ccccc1N1CCN(C2=NC(=O)/C(=C\c3cccs3)S2)CC1,0.1,18.9*,-1.2,1.0,-0.2,0.5
CCn1cnc2c([N+](=O)[O-])c(NS(=O)(=O)c3ccc(C)cc3)ccc21,-0.2,-6.7,-0.7,-2.6,0.0,x
Cc1ccc(-c2nc3ccccc3nc2-c2ccccc2)cc1,-3.2,-6.0,0.0,-3.9,-1.9,x
O=C(OCC1CC(c2ccccc2)=NO1)c1ccc(Br)cc1 (stereo not given),2.6,17.9*,1.3,-1.4,1.6,-1.4
COc1ccc(C2CC(c3cccc(OC)c3)n3nc(N)nc3N2)cc1 (stereo not given),0.2,-3.4,2.1,-3.7,-2.5,x
O=C(O)c1cccc(N2C(=O)c3cccc4c(Cl)ccc(c34)C2=O)c1,0.6,2.6,2.0,-3.7,-3.3,x
Cn1c(=O)c(C(=O)NCCc2ccc(Cl)cc2)c(O)c2ccccc21,0.1,-3.3,-5.0,-1.8,3.5,x
C/C(=N/NC(=O)c1sc(=S)n(C)c1C)c1ccccc1,-0.4,-47.0,-3.9,-2.1,0.6,x
C#CCNC(=O)C1=C[C@H](c2ccc(C(F)(F)F)cc2)[C@@H](CCCO)[C@H](OCC)O1,0.4,-8.2,-1.2,-3.1,-3.0,x
